Screens: PubChem, Sanford-Burnham Center for Chemical Genomics
Peg3 prom inh: inhibitors of Peg3 promoter. HeLa PEG-Prom luciferase reporter, luminescence, overnight. inhibition, % at 20 µM. hit rate 1.7% among 360,000. AID 588405;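 active = inhibition of at least 50% at 20 µM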
PPC-1+TRAIL kill: PPC-1 cancer cell killing with TRAIL present; PPC-1 cells + TRAIL, ATPLite viability luminescence; cell killing (% activity), % at 4 µM or 5 µM; hit rate 0.41% among 220,000; AID 1443;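 active = cell killing above 50% in the first pass at 4 µM, then a duplicate retest at 5 µM averaging 50% or more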;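 note: plate controls were cells with TRAIL plus DMSO for no effect and medium-only wells lacking cells for full effect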
HIF-2a block: blocks HIF-2a reporter activity | AID 624352 | hit rate 0.72% among 360,000 | 786-0 RCC cells HIF-2a reporter, luciferase luminescence, overnight | inhibition, % at 18.8 µM;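 active = inhibition of the luminescence signal of 40% or more relative to plate controls, in a single-dose primary screen at 18.75 µM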
TRAIL sens C8: sensitizes caspase-8 expressing cells to TRAIL | NB7+C8 cells + TRAIL, ATPlite viability luminescence | inhibition (viability loss, TRAIL sensitization), % at 10 µM | hit rate 1% among 360,000 | AID 624354;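 active = compounds causing at least 50% loss of cell viability in the single-dose screen, relative to plate controls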
CF NFkB inh: inhibitors of cystic fibrosis induced NF-kB. KKLEB NF-kB-GFP reporter, PAF-induced, GFP fluorescence overnight. inhibition, % at 5 µM. hit rate 0.86% among 360,000;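 active = at least 50% inhibition at 5 µM, scaled per plate between neutral and stimulator controls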;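 note: PAF is a Pseudomonas aeruginosa culture filtrate used as stimulus; plate controls were PAF-stimulated DMSO wells for no effect and unstimulated DMSO wells for full effect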
KKLEB tox: counter-screen for CF NF-kB inhibitors: cytotoxicity | KKLEB CF airway cells viability, ATPlite luminescence, overnight; active compounds read low; cells stimulated with P. aeruginosa culture filtrate | activity change (cytotoxicity), % at 5 µM | hit rate 0.36% among 360,000 | AID 602141;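 active = corrected activity change at or below -50% at 5 µM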
The depositor's hits bear a star; x = no result given. A selection: hits, their analogues and other compounds. The true share with any hit is near 3.1%.

SMILES	Peg3 prom inh	PPC-1+TRAIL kill	HIF-2a block	TRAIL sens C8	CF NFkB inh	KKLEB tox
c1cnc2ccc(-c3ccc4ncccc4c3)cc2c1	-189	x	-56	33	58*	-33
CN(C)CCCNC(=O)/C(=C\c1ccc(-c2cccc([N+](=O)[O-])c2)o1)NC(=O)c1ccccc1	44	25	-1	-5	-20	-2
Cc1c(C(=O)N2CCN(c3ccccn3)CC2)sc2ncnc(N3CCN(c4ccccc4)CC3)c12	22	x	13	4	1	-4
CC(C)(C)c1ccc(-c2cn(-c3ccc(Br)cc3)c3[n+]2CCCS3)cc1	45	49	17	55*	15	-12
CN(CC(=O)Nc1ccccc1Cl)C(=O)COC(=O)c1cnccn1	16	x	14	8	-20	5
COc1cccc(/C=N/Nc2nc(Nc3ccccc3)nc(-n3nc(C)cc3C)n2)c1O	32	0	-94	61*	-20	-12
O=[N+]([O-])c1ccc(Sc2nnnn2-c2ccccc2)c(Cl)c1	18	-1	6	-17	19	-26
COc1ccc(NC(=O)NC(=O)c2ccccc2)cc1	-230	x	-243	1	4	0
CNC(=O)COC(=O)c1ccc(-c2nc3ccccc3s2)s1	-47	66*	-52	11	-5	1
Cc1ccnc(NC(=O)CCC2CCCCC2)c1	-254	42	-222	63*	3	-16
COc1ccc(/C=C2\SC(=S)N(CCC(=O)N3CCCCC3CCO)C2=O)cc1 (stereo not drawn)	-4	x	58*	17	6	5
O=C1C(Br)=C(c2ccccc2)C(c2ccccc2)=C1c1ccccc1	105*	x	10	82*	79*	-74*
COc1ccc(OC)c(S(=O)(=O)N2CCc3ccccc32)c1	16	11	15	8	-11	10
CCOC(=O)/C=C(\C)Sc1cc(O)c2ccccc2c1O	38	35	0	72*	88*	-43
Cc1ccc(NC(=O)CSc2nsc(SCC(=O)Nc3ccc(C)cc3C)c2C#N)c(C)c1	77*	-2	2	6	-2	-8
CC(C)CCn1cnc2c([nH]c3cccc(Cl)c32)c1=O	2	12	-13	52*	-12	0
COc1ccc(C(N)c2csc(Nc3cc(Oc4ccccc4)ncn3)n2)cc1 (stereo not drawn)	12	x	-1	36	34	7
CC(=O)OCCCNc1cc(SCc2ccco2)c2nonc2c1[N+](=O)[O-]	46	-3	-1	0	1	2
Cc1ccc(-c2ccc([C@H]3[C@H]4C=CC[C@@H](C)[C@@H]4C(=O)N3Cc3ccccc3)c(F)c2)cc1	11	8	26	4	-4	-4
COc1cc2nc(N3CCN(C(=O)C4COc5ccccc5O4)CC3)nc(N)c2cc1OC (stereo not drawn)	-4	16	2	4	-15	-4
O=C(/C=C/c1cn(CC(O)CN2CCCCC2)c2ccccc12)c1cccs1 (stereo not drawn)	73*	7	-17	7	-8	-6
CC(C)Nc1nc(Cl)nc(N(C#N)CN2C(=O)c3ccccc3C2=O)n1	95*	9	-11	7	0	0
O=C1c2cccc3cccc(c23)C(=O)N1CCO	-9	x	-5	-4	-21	3
COCCn1c(C)cc(C(=O)Cn2nc(C(=O)O)c3ccccc3c2=O)c1C	-98	17	-172	64*	-18	-18
CC1=NOC(=O)/C1=C\c1ccc(-c2cccc(Cl)c2)o1	105*	27	83*	12	93*	-33
SMILES	Peg3 prom inh	PPC-1+TRAIL kill	HIF-2a block	TRAIL sens C8	CF NFkB inh	KKLEB tox
COc1ccc(NC(=O)CSc2nc3[nH]ncc3c(=O)n2-c2ccccc2OC)cc1OC	7	71*	6	-16	-3	-14
CCCCCNC(=O)C(c1ccc(OC)cc1)n1c(=O)c(-c2cc3ccccc3[nH]2)nc2ccccc21 (stereo not drawn)	x	x	-1	-11	x	x
COCCN(Cc1ccccc1)C(=O)c1cc(-c2ccc(OC)c(OC)c2)nc2ccccc12	52*	x	5	15	5	-2
Cc1ccn2cc(-c3cccc(NC(=O)CCC(=O)O)c3)nc2c1	-52	x	-54	59*	-28	-8
COc1cc(CNCCc2ccccc2)cc(Cl)c1OCc1ccccc1	90*	9	16	20	14	-9
O=c1nc(Oc2ccccc2)nc2ncccn12	-13	x	0	-12	-3	-14
COc1ccc(N2Cc3ccc(OC)c(OC)c3C2=O)cc1	-258	x	-190	51*	-3	-5
CSc1nc2ccc(NC(=O)C3=NNC(=O)CC3)cc2s1	-89	7	-69	0	6	8
COc1ccc(CCN2C(=O)c3[nH]nc(-c4ccccc4O)c3C2c2cccc(Cl)c2)cc1 (stereo not drawn)	98*	2	27	0	28	-7
CCOc1ccc(N(CC(=O)Nc2cc(OC)cc(OC)c2)S(=O)(=O)c2c(C)[nH]c(=O)[nH]c2=O)cc1	0	x	7	9	-4	4
O=C(/C=C/c1ccco1)Nc1scc(-c2ccccc2)c1C(=O)O	-116	48	-87	54*	1	-4
Cc1cccc(Nc2nc(N)c([N+](=O)[O-])c(N3CCN(C)CC3)n2)c1	15	26	7	7	6	-4
O=C(COC(=O)/C=C/C(=O)OCC(=O)NC12CC3CC(CC(C3)C1)C2)NC12CC3CC(CC(C3)C1)C2	103*	10	29	-10	41	-16
O=C(N/N=C/c1cccnc1)/C(=C\c1cccs1)NC(=O)c1ccccc1	20	7	9	-6	2	0
N#Cc1c(N)nc(SCC(=O)NC2CCCCC2)c(C#N)c1-c1ccc(Cl)cc1	74*	-11	-4	27	-2	6
CCN(CC)c1ccc(S(=O)(=O)N2CCOCC2)cc1NC(=O)c1cc(=O)c2ccccc2o1	62*	19	-2	20	40	-20
O=C(Cc1ccccc1)Nc1ccc2c(c1)OC1(CCCC1)O2	-305	x	-298	-2	3	0
COc1ccc(-c2cc(C(=O)Nc3cccc(O)c3)no2)cc1	-123	x	-60	73*	-2	-42
COc1cc(-c2cc3nc(NCCc4ccncc4)ccn3n2)cc(OC)c1OC	-28	x	-74	9	-82	4
COc1ccc(O[C@@H]2O[C@H](COC(C)=O)[C@@H](OC(C)=O)[C@H](OC(C)=O)[C@H]2NC(C)=O)cc1	79*	10	11	-10	2	-1
CC12CCC3C(=CCc4cc(O)ccc43)C1CC(=NO)C2O (stereo not drawn)	-15	x	-23	-16	18	-22
CCN(CC)c1ccc(Nc2nc(N3CCOCC3)c3ccccc3n2)cc1	15	-9	11	37	10	-8
CN(C)c1ccc2nc3ccc(=O)cc-3sc2c1	-126	x	-90	30	52*	8
Nc1nc2ccc(Cl)cc2cc1C(=O)NCc1ccc(Oc2ccccc2)cc1	x	x	28	18	x	x
